Shown are actives, neighbours in structure and some others; about 3.5% of the full set was active somewhere.
Mtb betalactam: beta-lactam sensitization of Mtb H37Rv, H37Rv; M. tuberculosis H37Rv growth with meropenem, percent inhibition; inhibition, % at 25 µM; 0.27% of 330,000 active; call rule not given here;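 further: growth measured after seven days incubation then overnight dye step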
Mtb FBA inh: Mtb FBA enzyme inhibitors, primary screen, biochemical, fluorescence, strain H37Rv; purified M. tuberculosis FBA, fluorescence read-out; inhibition, % at 1 µM; 2.3% of 360,000 active; AID 588726, 2011
Target sequence (P9WQA3 whole entry, looked up): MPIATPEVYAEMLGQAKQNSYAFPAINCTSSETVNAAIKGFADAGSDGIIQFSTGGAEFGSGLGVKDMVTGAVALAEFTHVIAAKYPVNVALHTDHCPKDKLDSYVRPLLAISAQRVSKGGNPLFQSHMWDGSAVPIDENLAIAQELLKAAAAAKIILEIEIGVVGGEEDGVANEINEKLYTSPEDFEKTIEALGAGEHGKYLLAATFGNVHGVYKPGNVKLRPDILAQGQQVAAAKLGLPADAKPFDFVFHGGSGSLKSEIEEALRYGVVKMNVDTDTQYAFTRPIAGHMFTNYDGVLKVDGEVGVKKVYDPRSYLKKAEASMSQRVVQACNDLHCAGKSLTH
GDH-TPI counter-1: GDH-TPI coupling enzyme inhibitors, primary screen, artefact control for M. tuberculosis FBA inhibitor project, biochemical, absorbance, full deck; GDH-TPI coupled enzyme counterscreen, NADH absorbance; inhibition, % at 4.8 µM; 1.2% of 360,000 active; in the data active means inhibition above about 30%
Mtb UGM inh: M. tuberculosis UGM enzyme inhibitors, primary screen, biochemical, fluorescence polarization, single point | UDP-galactopyranose mutase (Mycobacterium tuberculosis (strain ATCC 25618 / H37Rv)), … | purified UGM, fluorescence polarization probe displacement | inhibition, % at 10 µM | 0.06% of 320,000 active | AID 504406, 2011; in the data active means inhibition above about 10%, passing the limit was not always enough
Rv3671c inh: Rv3671c serine protease inhibitors, primary screen, biochemical, fluorescence polarization, M. tuberculosis H37Rv | P9WHR9 | inhibition, % at 5.96 µM | 0.048% of 320,000 active | AID 2606, 2010; in the data active means inhibition above about 38%;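 further: extracellular domain of Rv3671c used as enzyme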
Mtb FBA confirm: M. tuberculosis aldolase blockers, biochemical, fluorescence, strain H37Rv, confirmation | inhibition, % at 1 µM | 78% of 5,600 active | purified M. tuberculosis FBA, fluorescence read-out | shares compounds with Mtb FBA inh
GDH-TPI counter-2: GDH-TPI coupling enzyme inhibitors, artefact control for M. tuberculosis FBA inhibitor project, biochemical, fluorescence, high throughput; shares compounds with Mtb FBA inh; GDH-TPI coupled enzyme counterscreen; inhibition, % at 1 µM; 81% of 5,600 active; AID 652141, 2013; in the data active means inhibition above about 10%
Large screens that a line does not name were inactive (follow-up assays come after a bar, where shown). Unless noted, no stated cut-off is given here; in the data, active means inhibition above about 27%; inactive means the rest.

CCc1cc(=O)oc2cc(C)cc(OC(C)C(=O)NC3CC(C)(C)NC(C)(C)C3)c12 (stereo not given)	Mtb FBA inh 72 | Mtb FBA confirm 49 | GDH-TPI counter-2 42
c1ccc(-c2nc(NCC3CC3)nc3ccsc23)cc1	Mtb FBA inh 42.4 (no result: Mtb betalactam, Mtb UGM inh, Rv3671c inh) | Mtb FBA confirm 137.6 | GDH-TPI counter-2 96.6
COc1ccc(C2CC(=O)c3c(O)cc(O)cc3O2)cc1O (stereo not given)	none (no result: Mtb betalactam, Mtb UGM inh, Rv3671c inh)
Cc1ccc2nc(N/C(N)=N/S(=O)(=O)c3ccc([N+](=O)[O-])cc3)nc(C)c2c1	none
Cc1ccc(S(=O)(=O)CC(=O)c2ccccc2)cc1	none
CCOC(=O)Cc1cc(=O)n2[nH]c(-c3ccccc3)c(-c3ccccc3)c2n1	Mtb FBA inh 43 | Mtb FBA confirm 81 | GDH-TPI counter-2 67
C=CCNC(=O)CSc1n[nH]c(-c2cc(Cl)ccc2OC)n1	none
COC(=O)Cn1cc(/C=C(/C#N)C(=O)N2CCOCC2)c2ccccc21	none
O=[N+]([O-])c1ccc(C=Nc2cccc3ccccc23)s1	Mtb FBA inh 50.2 | Mtb FBA confirm inactive | GDH-TPI counter-2 inactive
O=C(CCOc1ccccc1)Nc1ccnn1C1CCN(Cc2ccccc2)CC1	none
O=S(=O)([O-])CCC[n+]1c(SCCCS(=O)(=O)O)sc2ccc(Cl)cc21	none
Nc1ccc2nc(-c3ccccn3)[nH]c2c1	none
COc1ccc(C(c2c(N)[nH]c(=S)[nH]c2=O)c2c(N)[nH]c(=S)[nH]c2=O)cc1	none
Cc1ccc(-c2nc(C#N)c(NCc3ccco3)o2)cc1	Mtb FBA inh 92 (no result: Mtb UGM inh) | Mtb FBA confirm 54 | GDH-TPI counter-2 41
COc1ccc2nc3oc(C(=O)NCCCOC(C)C)cc3cc2c1	Mtb FBA inh 111 | Mtb FBA confirm inactive | GDH-TPI counter-2 inactive
COc1cc(C2Nc3ccccc3C(=O)N2c2ccccc2)ccc1O (stereo not given)	none
Cc1cc(C)cc(C(=O)O/N=C(\N)c2ccc(Br)cc2)c1	none
c1ccc2c(c1)NC(c1ccncc1)n1c-2nc2ccccc21 (stereo not given)	Mtb FBA inh 55.5 | Mtb FBA confirm inactive | GDH-TPI counter-2 inactive
COc1ccc(-c2cc3nc(-c4ccccc4)cc(N4CCN(C(C)=O)CC4)n3n2)cc1	Mtb FBA inh 69.7 (no result: Mtb betalactam, Mtb UGM inh, Rv3671c inh) | Mtb FBA confirm inactive | GDH-TPI counter-2 inactive
O=C1C2(CCCC13COC(c1ccc(O)cc1)OC3)COC(c1ccc(O)cc1)OC2 (stereo not given)	none (no result: Mtb FBA inh, GDH-TPI counter-1)
CCCCCCSc1cc(-c2nc3ccc(C)cn3c2NCc2ccccc2)ccc1OC	Mtb FBA inh 28.5 | Mtb FBA confirm 188.5 | GDH-TPI counter-2 135.6
O=C(O)c1cccc2c1-c1ccc(Cl)cc1C2	none (no result: Mtb betalactam, Mtb UGM inh, Rv3671c inh)
OCc1ccccc1-c1nc(NCc2ccccc2)nc2ccsc12	Mtb FBA inh 62.9 (no result: Mtb betalactam, Mtb UGM inh, Rv3671c inh) | Mtb FBA confirm inactive | GDH-TPI counter-2 inactive
Cc1cc(OCc2cn3cccnc3n2)ccc1Cl	none
CCO/C(C)=N/n1c2nc3ccccc3nc2c2c(=O)n(CC(C)C)c(C)nc21	Mtb FBA inh 33.2 | Mtb FBA confirm inactive | GDH-TPI counter-2 inactive
O=C(NN=Cc1cc(Br)c(O)c(Br)c1)c1ccccc1NS(=O)(=O)c1cccs1	Mtb FBA inh 79.2, GDH-TPI counter-1 47.6 | Mtb FBA confirm 165.1 | GDH-TPI counter-2 135.0
Cc1ccc(C=Nc2ccccc2C(N)=O)s1	Mtb FBA inh 58.4 | Mtb FBA confirm 59.5 | GDH-TPI counter-2 50.2
Nn1c(SCc2ccccc2F)nnc1-c1ccccn1	Mtb FBA inh 42.2 | Mtb FBA confirm 81.2 | GDH-TPI counter-2 70.7
CNc1cncc(-c2ccc(OC)cc2OC)n1	Mtb FBA inh 52 (no result: Mtb betalactam, Mtb UGM inh, Rv3671c inh) | Mtb FBA confirm inactive | GDH-TPI counter-2 inactive
CCCc1cc(=O)oc2c(C)c(OCC(=O)NCCN3CCOCC3)ccc12	none
COc1ccc(C2(C)NC(=O)N(CC(=O)Nc3ccc(-c4nc5ccc(C)cc5s4)cc3)C2=O)cc1 (stereo not given)	none
CC(C)[C@H](NC(=O)C1CCN(C(=O)[C@@H]2CCCN2)CC1)C(=O)NCc1ccc(F)cc1	none
CC(=O)N1CCN(S(=O)(=O)c2c(C)n(C)c(=O)n(C)c2=O)CC1	none
COc1cc(C(=O)OCC(=O)N2CCN(C(C)=O)CC2)ccc1OCC(C)C	none
CCOC(=O)c1cn(Cc2ccccc2)c2cc(C)nn2c1=O	Mtb FBA inh 52.5 | Mtb FBA confirm 103.5 | GDH-TPI counter-2 86.5
COc1ccc(Cn2c(=O)c3[nH]cnc3n(-c3ccc(C)cc3)c2=O)cc1	none
CSc1nnnc2ccccc12	none (no result: Mtb betalactam, Mtb UGM inh, Rv3671c inh)
CCOC(=O)N1CCN(Cc2cc(=O)oc3ccc4ccccc4c23)CC1	none
CCCCNc1c(-c2ccc(-c3ccc(OC)cc3)c(OC)c2)nc2ccccn12	Mtb FBA inh 72.8 (no result: Mtb UGM inh) | Mtb FBA confirm 82.3 | GDH-TPI counter-2 59.3
C=CCc1ccc(O)c(-c2cc(CC=C)ccc2O)c1	Mtb FBA inh 34 | Mtb FBA confirm 86 | GDH-TPI counter-2 63
CC(=O)Oc1ccc(-c2cc3ccccc3oc2=O)cc1	Mtb FBA inh 74.7, GDH-TPI counter-1 36.5 | Mtb FBA confirm active | GDH-TPI counter-2 active
CCn1c(/C=N/n2cnnc2)nc2ccccc21	Mtb FBA inh 28, GDH-TPI counter-1 47 | Mtb FBA confirm 116 | GDH-TPI counter-2 83
Cc1cccc(C2Nc3ccccc3C(=O)N2CCc2ccccc2)n1 (stereo not given)	Mtb FBA inh 73 | Mtb FBA confirm active | GDH-TPI counter-2 active
COCc1cc(C)nc2sc(C(=O)Nc3nccs3)c(N)c12	none
O=C(Cc1ccccc1)Nc1ccc(-c2nnc(-c3ccco3)o2)cc1	Mtb FBA inh 51 | Mtb FBA confirm active | GDH-TPI counter-2 151
Oc1cccc(/C=N/NC(=S)NCCN2CCOCC2)c1O	none
CC(=O)c1ccc(Nc2cc(C)nc3c(C)cccc23)cc1	none
c1ccc(Oc2ccc(-c3ccnc4nc(N5CCOCC5)nn34)cc2)cc1	Mtb FBA inh 42 | Mtb FBA confirm active | GDH-TPI counter-2 active
COc1ccc(-c2cc3ccc(OC)cc3cn2)cc1	Mtb FBA inh 46 | Mtb FBA confirm inactive | GDH-TPI counter-2 inactive
Cc1cc(C)nc(-n2ncc3c2CC(c2cccc(Cl)c2)CC3=O)n1 (stereo not given)	Mtb FBA inh 29 | Mtb FBA confirm 75 | GDH-TPI counter-2 56
CCOc1ccc(CCNC(=O)COC(=O)COc2ccccc2C)cc1OCC	none

Bioassay records: PubChem, several laboratories
